# Screening data (PubChem)
# Shown are actives, neighbours in structure and some others; about 3.8% of the full set was active somewhere.
# CR mimetic SO – lowers age-related superoxide in aged yeast cells. AID 2690. superoxide response (% of plate mean), % at 10 µM. hit rate 0.18% among 330,000. S. cerevisiae aged cells, superoxide DHE fluorescence; hits give low values;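 active means superoxide response under a set limit, about three screen SD below normal, cut at about 65% in these data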;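 further: yeast aged for seven days with compound at 30 °C before DHE staining; 100% = average MFI of all compound-treated wells on the plate with controls excluded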
# FAS-TE inh – blocks the thioesterase domain of human fatty acid synthase | P49327 | recombinant FAS-TE, OMFH fluorogenic substrate, fluorescence endpoint | inhibition, % at 15 µM | hit rate 0.67% among 360,000 | AID 602261;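 active means compounds whose normalised, plate-corrected inhibition of enzyme fluorescence in the single-dose primary screen is 50% or more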;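 further: 0% = DMSO with enzyme and 100% = substrate without enzyme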
# SUMO Mot1 rescue – SUMOylation pathway inhibition by Mot1-301 growth rescue; S. cerevisiae Mot1-301 growth rescue, ATP luminescence, 38.5C; percent above DMSO median, 100 means doubled; growth rescue, % at 18.8 µM; hit rate 1% among 320,000; AID 2716;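 active means every valid replicate shows activation above 250% relative to neutral control wells; inactive means the rest, any valid replicate at or below 250%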;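 further: OY570 slx delta 5 strain wells were the positive control but not used for scaling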
# MPTP block – permeability transition pore inhibition; isolated mouse mitochondria, Ca2+ swelling absorbance, 30 min; inhibition, % at 10 µM; hit rate 1.4% among 360,000; AID 602449;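 active means inhibition of 50% or more, scaled per plate between neutral and stimulator controls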;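 further: 0% = DMSO wells given calcium and 100% = 1 mM EGTA wells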
# aDG glyco up – increases alpha dystroglycan glycosylation; Pro5-aDG cells, alpha-DG glycosylation AlphaScreen (IIH6); 0% Pro5, 100% B10-LARGE cell signal; activation, % at 10 µM; hit rate 0.22% among 360,000;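 active means activation of at least 8% versus controls, or a plate z-score of at least 8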;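 further: Pro5 are CHO cells carrying HIG-tagged alpha-DG that lacks glycosylation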
# Cardio protect – modulators protecting cardiomyocytes from myocardial damage. AID 588492. hit rate 0.63% among 360,000. protection from H2O2 cell death, % at 20 µM. H9c2 cardiomyocytes, H2O2 injury protection, ATPLite, 2 h;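 active means compounds giving at least 50% protection of heart cells from peroxide-induced death in the single-dose screen, raw or plate-pattern-corrected value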;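 further: 0% = DMSO wells with peroxide and 100% = DMSO wells without peroxide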
# FAS-TE inh conf – confirmation of human fatty acid synthase thioesterase inhibitors; shares compounds with FAS-TE inh; recombinant FAS-TE, OMFH fluorogenic substrate, fluorescence; inhibition, % at 15 µM; hit rate 45% among 2,300; AID 624325;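 active means compounds inhibiting the enzyme by at least 50% at 15 µM in any one of the replicates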;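 further: 0% = enzyme with DMSO only and 100% = wells lacking enzyme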
# Starred values were filed as active, the others as inactive; x = no result shown.
SMILES,CR mimetic SO,FAS-TE inh,SUMO Mot1 rescue,MPTP block,aDG glyco up,Cardio protect,FAS-TE inh conf
O=S(=O)(c1ccc(SCc2ccc(Cl)cc2)nc1)N1CCCC1,99,54*,24,0,0,-10,38
CN(Cc1ccnc2ccccc12)C(=O)C1CCC(=O)N(Cc2ccccc2F)C1 (stereo not given),108,-3,30,1,0,-3,x
COc1cc(CNc2ccc(O)cc2)cc(Br)c1OCc1ccccc1F,105,10,25,5,2,-21,x
O=P1(NC2CCCC2)OCC2(CO1)COP(=O)(NC1CCCC1)OC2 (stereo not given),x,-7,x,0,0,-1,x
COc1cccc(-n2c(CN3CCN(c4ccccn4)CC3)nc3ccc([N+](=O)[O-])cc3c2=O)c1,93,81*,-7,1,0,2,81*
COc1ccc(CN(C)C(=O)COC(=O)c2cc([N+](=O)[O-])ccc2N2CCCC2)c(OC)c1OC,91,70*,-2,0,0,2,31*
CCCOc1ccc(N2C(=O)CC(S/C(N)=N/N=C(\C)c3cccs3)C2=O)cc1 (stereo not given),113,0,236,3,0,-5,x
CCOC(=O)C1=C(COC(=O)Cc2ccccc2[N+](=O)[O-])NC(=O)NC1C (stereo not given),x,-7,x,0,0,0,x
O=C(NCCOc1ccccc1)C1C(=O)Nc2ccccc2C(=O)N1C1CCCCC1 (stereo not given),x,x,x,0,0,x,x
O=c1cc(C=NNc2ccc([N+](=O)[O-])cc2)[nH]c(=O)[nH]1,x,-10,x,0,0,-5,x
Cc1cc(N2CCN(c3ccccc3)CC2)n2ncnc2n1,104,-3,-6,1,0,-2,x
Cc1cc(C)cc(NCc2cc(=O)oc3cc(-c4ccccc4)c(O)cc23)c1,101,-2,0,12,0,-5,x
Cc1ccc(S(=O)(=O)/C(C#N)=C/c2c(N3CCN(Cc4ccccc4)CC3)nc3ccccn3c2=O)cc1,97,81*,-4,1,0,0,8
Cc1[nH]c2c(ccc3cccnc32)c1C,109,-5,30,-2,0,-3,x
CCOc1ccc(CCNC(=O)COC(=O)c2cc([N+](=O)[O-])ccc2N2CCOCC2)cc1OCC,80,53*,-11,-1,0,0,57*
CC(=O)N1CCc2cc(S(=O)(=O)C(C)CC(=O)NCc3ccco3)ccc21 (stereo not given),x,-8,x,0,0,-1,x
COCCCN1C(=O)C(CC(=O)NC(c2ccccc2)c2ccccc2)CC(C(=O)N2CCOCC2)=C1C (stereo not given),x,-7,x,-1,4,12,x
CN(C)S(=O)(=O)c1ccc(C(=O)Nc2cc(S(=O)(=O)Nc3ccccc3Cl)ccc2N2CCCCC2)cc1,94,73*,-3,3,0,8,22
Cc1nnc(Sc2cc(NCCO)c([N+](=O)[O-])c3nonc23)s1,x,65*,x,11,0,-34,64*
COc1ccc(CCNC(=O)CCc2ccsc2)cc1OC,98,-2,14,1,0,0,x
COC(=O)[C@]1(Cc2ccccc2)N[C@H](c2ccc(-c3ccccc3)cc2)[C@@H]2C(=O)N(C)C(=O)[C@@H]21,100,56*,12,1,0,21,10
COc1ccccc1CN(C)C(=O)c1sccc1-c1ccccc1,107,16,19,2,0,-6,x
O=C1OCCN1c1c(-c2ccccc2)c(-c2cccs2)nc2c(-c3ccccc3)cccc12,96,52*,3,1,0,-3,28
CC(C)Cn1c(N)cc(=O)n(C)c1=O,89,-8,-7,-2,0,-2,x
CC1(C(=O)NCc2cccs2)Cc2c(-c3ccc4c(c3)OCO4)ccnc2O1 (stereo not given),x,6,x,1,1,-4,x
SMILES,CR mimetic SO,FAS-TE inh,SUMO Mot1 rescue,MPTP block,aDG glyco up,Cardio protect,FAS-TE inh conf
CCOC(=O)c1c(NC(=O)c2ccc(N3C(=O)[C@@H]4[C@H](C3=O)[C@H]3C=C[C@@H]4C3)cc2)sc2c1CCCC2,87,62*,-17,0,0,0,9
CCC(=O)OCCNc1cc(Sc2nc3ccccc3s2)c2nonc2c1[N+](=O)[O-],101,83*,143,5,0,-22,11
O=C1NC(c2cccc(OCc3ccccc3)c2)Nc2ccccc21 (stereo not given),x,2,x,0,0,-6,x
COc1ccc(NC(=O)COC(=O)c2cc([N+](=O)[O-])ccc2N2CCOCC2)cc1,96,80*,-1,2,0,2,60*
O=[N+]([O-])c1ccc(-c2nc(Nc3cccc(O)c3)c3ccccc3n2)cc1,124,56*,-3,3,0,-15,54*
CCc1ccccc1N1C(=O)C2CC=CCC2C1=O (stereo not given),101,-5,7,-6,0,4,x
Oc1cccc(-c2nnc(-c3cccc(O)c3)nn2)c1,x,0,x,2,1,-20,x
Cc1ccccc1N(CC(=O)NCc1ccc2c(c1)OCO2)C(=O)C1CSC(=O)C1 (stereo not given),93,69*,6,0,0,2,67*
CCN(CC)S(=O)(=O)c1cccc(-c2n[nH]c(=S)n2/N=C/c2ccc(OC(F)F)cc2)c1,91,52*,2,5,0,-4,44
CCCCSc1nc2ccc(Nc3nc(N4CCOCC4)nc(N4CCOCC4)n3)cc2s1,105,86*,-10,1,0,10,42
O=S(=O)(c1ccc(-c2csc(-c3cccnc3)n2)cc1)N1CCCCC1,109,77*,-31,5,0,5,83*
COC(=O)c1ccccc1NC(=S)N(Cc1ccc2c(c1)OCO2)Cc1cc2ccc(C)cc2[nH]c1=O,89,79*,345,1,0,-8,29
